Laboratory results taken from PubChem BioAssay AID1259374 (The Scripps Research Institute Molecular Screening Center, 2018).
The whole screen tested about 650,000 compounds, of which about 5,900 (0.91%) were called active. Cut-off read from the data, not from the text of the source: active = inhibition above about 50%; inactive = the rest. Only a selection was taken, and actives are over-represented in it overall.

What follows are molecules tested against Microphthalmia-associated transcription factor (Homo sapiens) (UniProt O75030) (assay: MITF inhibitors, primary screen, biochemical, AlphaScreen, human (AID 1259374;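 note: 0% = vehicle wells with protein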)). Settings: AlphaScreen MITF homodimerization, bead proximity signal; at 2.6 µM; hits give high values.
Sequence of Microphthalmia-associated transcription factor (Homo sapiens) (O75030 whole entry, looked up): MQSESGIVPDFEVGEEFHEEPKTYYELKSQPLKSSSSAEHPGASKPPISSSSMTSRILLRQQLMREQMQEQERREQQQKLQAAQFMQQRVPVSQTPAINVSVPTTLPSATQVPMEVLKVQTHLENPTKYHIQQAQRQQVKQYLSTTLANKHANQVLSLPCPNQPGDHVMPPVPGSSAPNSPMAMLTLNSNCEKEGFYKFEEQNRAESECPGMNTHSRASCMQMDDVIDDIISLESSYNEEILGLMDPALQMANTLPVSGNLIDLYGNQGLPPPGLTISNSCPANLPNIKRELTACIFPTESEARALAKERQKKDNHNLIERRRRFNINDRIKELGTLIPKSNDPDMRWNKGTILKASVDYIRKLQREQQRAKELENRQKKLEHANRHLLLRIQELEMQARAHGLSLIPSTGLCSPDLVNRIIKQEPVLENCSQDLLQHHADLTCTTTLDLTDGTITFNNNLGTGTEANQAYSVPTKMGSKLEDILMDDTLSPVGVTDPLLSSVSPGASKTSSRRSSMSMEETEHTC

SMILES	inhibition
O=C(NCCc1ccccc1)c1ccc(Cn2c(=S)[nH]c3cc4c(cc3c2=O)OCO4)cc1	13.8% (inactive)
O=C1NC(=S)N(c2ccccc2)C(=O)/C1=C/c1ccccc1	17.4% (inactive)
COc1cccc(C(=O)NC(c2cccc([N+](=O)[O-])c2)c2cc(Cl)c3cccnc3c2O)c1 (centres undefined)	4.72% (inactive)
COc1ccc2c(c1)CC(c1nc3ccc(-c4cccnc4)cc3o1)CO2 (centres undefined)	-9.3% (inactive)
CC1CCN(c2cc(NCC(=O)O)c3c4c(onc24)-c2ccccc2C3=O)CC1	51.3% (active)
CCc1ccc(NC(=O)CS(=O)CC(=O)NCCCc2ccccc2)cc1 (centres undefined)	60.7% (active)
COc1cc(CN2CCN(c3ccccn3)CC2)cc(OC)c1O	19.3% (inactive)
O=C1C(=O)N(Cc2cccnc2)C(c2cccnc2)/C1=C(/O)c1ccccc1 (centres undefined)	5.16% (inactive)
Cc1nc2c(c(=O)[nH]1)C(c1ccc(Cl)c(Cl)c1)C(C#N)=C(N)O2 (centres undefined)	3.39% (inactive)
Brc1cccc(CN2CCN(Cc3cccnc3)CC2)c1	77.7% (active)
CN1CCN(c2nccnc2-c2cccc(C(=O)NCCO)c2)CC1	4.98% (inactive)
CCCOc1ccc(C2C(=O)N(C3CCCCCC3)CC(=O)N2CC2COc3ccccc3O2)cc1OC (centres undefined)	14.9% (inactive)
CCOCCOC(=O)C1=C(C)NC(=O)NC1c1ccccc1 (centres undefined)	2.55% (inactive)
N#CCN1C(=O)C(=O)/C(=C(/O)c2ccccc2)C1c1ccccn1 (centres undefined)	19.8% (inactive)
COc1cccc(OC)c1C(=O)OCC(=O)/C(C#N)=C(\C)N	-4.31% (inactive)
CN1CCN(c2ncnc3c2cnn3-c2ccc(Cl)c(Cl)c2)CC1	10.1% (inactive)
CC(C)OC(=O)C1=c2/c(=C/c3ccco3)c(N)c(C#N)n2C(=O)C(c2ccco2)S1 (centres undefined)	14.9% (inactive)
CCOC(=O)c1ccc(Nc2ncnc3c2cnn3-c2ccccc2)cc1	15.3% (inactive)
CC(Oc1ccc(Br)cc1)C(=O)N/N=C/c1ccccc1O (centres undefined)	-6.74% (inactive)
CCN(CC)CC(=O)Nc1c2c(nc3ccccc13)N(c1cccc(C)c1)CC2	65.6% (active)
O=[N+]([O-])c1ccccc1S(=O)(=O)N1CCN(C2Cc3ccccc3C2)CC1	52.9% (active)
Cc1nn(C(=O)c2cccnc2)c(C)c1Sc1ccccc1[N+](=O)[O-]	2.63% (inactive)
O=C(O)c1cccc(-n2[nH]c(-c3ccccc3)cc2=O)c1	7.2% (inactive)
CCCCSc1nnc(CNC(=O)Cc2ccccc2)n1-c1ccc(Cl)c(Cl)c1	15.1% (inactive)
CCc1cccc(CC)c1-n1c(CNC(=O)Cc2ccccc2)nnc1SCC(=O)Nc1ccc(OC)cc1	-9.51% (inactive)

SMILES	inhibition
CCOC(=O)C(CCOc1cccc(CC)c1)C(=O)OCC	-23.7% (inactive)
O=C(N/N=C/c1cc(Br)ccc1O)c1cc(Br)ccc1O	8.32% (inactive)
Clc1ccc(-c2csc(Nc3cccc4ccccc34)n2)cc1Cl	0.76% (inactive)
CCOC(=O)c1ccc(-n2c(=S)sc3c2nc(SCC(=O)N2CCCC2)n2c4ccccc4nc32)cc1	-3.4% (inactive)
CC(=O)N1CCN(Cc2ccc3c(c2)CN(C(=O)c2cccc(N(C)C)c2)CCO3)CC1	1.41% (inactive)
Cc1ccc(Nc2nc3nonc3nc2N2CCN(C(=O)c3ccccc3)CC2)cc1Cl	2.8% (inactive)
COC(=O)c1ccccc1S(=O)(=O)C1CCN(Cc2cccnc2)CC1	13.1% (inactive)
CC(C)n1c(N2CCOCC2)nc2c(Nc3ccc(Oc4ccccc4)cc3)ncnc21	9.27% (inactive)
Fc1cccc(Cl)c1Cn1nnc(-c2ccncc2)n1	74% (active)
CCCn1c(C)cc(-c2csc(NC(=O)Cc3ccsc3)n2)c1C	73.1% (active)
Cc1ccc(C)c(-n2c(SCCN3CCOCC3)nnc2-c2cccnc2)c1	-3.61% (inactive)
Cc1cc(C)cc(N(CC(=O)NC2CCCC2)C(=O)CCC(=O)Nc2cc(C)on2)c1	5.39% (inactive)
CCOC(=O)C1=C(C)N=C2SCC(=O)N2C1c1cc(OC)c(OC)c(OC)c1 (centres undefined)	15.1% (inactive)
O=S(=O)(Oc1cccc2cccnc12)N1CCOCC1	-0.47% (inactive)
CC/C(C)=N\NC(=O)CCC(=O)Nc1ccccc1	7.54% (inactive)
CC(=O)N(C)c1ccc(NC(=O)COc2cc(C)ccc2C)cc1	-10.1% (inactive)
CC(=O)Nc1ccc(C(=O)N/N=C/c2cccc(C)n2)cc1	9.97% (inactive)
O=[N+]([O-])c1cnc(N2CCN(Cc3ccccc3)CC2)c([N+](=O)[O-])c1	-6.34% (inactive)
O=c1c2c(nc(SCc3ccccc3)n1-c1ccccc1)-c1ccccc1CC21CCCC1	7.99% (inactive)
Cc1cc(Cl)c(OCCN2CCOCC2)c(Br)c1	33.1% (inactive)
N#C/C(=C\c1ccc(-c2ccc(S(N)(=O)=O)cc2)o1)C(N)=O	3.71% (inactive)
CC1CCN(C(=O)CSc2nc3c(c(=O)n2CCc2ccccc2)SCC3)CC1	-10.8% (inactive)
O=C(CNCc1ccc(F)cc1)Nc1ccc(N2CCCC2)cc1	53.1% (active)
CCN1CCN(Cc2c(O)ccc3cc(-c4ccccc4)c(=O)oc23)CC1	2.19% (inactive)
CCc1nc2sc(C(c3ccc(F)cc3)N3CCCC3)c(O)n2n1 (centres undefined)	-1.32% (inactive)

SMILES	inhibition
COc1ccc(Cl)cc1-c1nc(SCC(=O)Nc2ccc([N+](=O)[O-])cc2C#N)n[nH]1	5.04% (inactive)
COc1cc(Br)cc(CN2CCCN(C)CC2)c1O	7.81% (inactive)
CCCn1c(SCC(=O)Nc2ccc(C(C)=O)cc2)n[nH]c1=O	-6.45% (inactive)
COc1cc(N2CCOCC2)ccc1Nc1cc(Nc2ccccc2-n2cccn2)c(C(F)(F)F)cn1	57.2% (active)
COc1cc(/C=C/C(=O)OCC(N)=O)ccc1OCC#N	6.64% (inactive)
O=C(Cc1ccccc1[N+](=O)[O-])NNC(=O)Nc1ccccc1C(F)(F)F	13.8% (inactive)
CN(CCc1ccccn1)Cc1cccnc1	73.8% (active)
CC(C)Nc1cc(N2CCC3(CC2)OCCO3)c2noc3c2c1C(=O)c1ccccc1-3	55.8% (active)
Cc1nc2sc3c(c2c(=O)n1/N=C/c1ccccc1[N+](=O)[O-])CCCC3	-7.66% (inactive)
CCNc1nc(OC)cc(OC)n1	-5.7% (inactive)
O=C(COc1ccc([N+](=O)[O-])cc1)Nc1ccc(Cl)cc1	12.6% (inactive)
Cc1cc(NC(=O)Cn2cnc3c2c(=O)n(C)c(=O)n3C)no1	18% (inactive)
CCN1C(=O)C(C)(C)COc2ccc(NC(=O)COc3ccc4ccccc4c3)cc21	8.12% (inactive)
CCN(Cc1ccccc1)C(=O)c1cc2c(=O)n3cccc(C)c3nc2n1C	-25.5% (inactive)
COc1ccc(CNC(=O)CC(C)C)cc1	4.41% (inactive)
COc1ccc(OC)c(CN2CCN(Cc3ccc(Cl)cc3)CC2)c1	82.1% (active)
O=C(Cc1cccs1)N/N=C\c1ccc(Cl)c(Cl)c1	-9.59% (inactive)
CC(C)(C)n1nnnc1C(c1ccc2ncccc2c1)N1CCSCC1 (centres undefined)	65.2% (active)
Cc1ccc(C(NC(=O)Cc2ccccc2)c2ccc3cccnc3c2O)cc1 (centres undefined)	3.27% (inactive)
O=C(Nc1ccc(C(=O)O)c(C(=O)O)c1)c1cccc(N2C(=O)c3ccc([N+](=O)[O-])cc3C2=O)c1 (tested in a mixture with another compound)	11.7% (inactive)
Cc1ccc(C)c(N2CCN(Cc3nnnn3Cc3ccc(F)cc3)CC2)c1	13.1% (inactive)
O=C(O)CCC(=O)Nc1ccc([N+](=O)[O-])cc1	-7.16% (inactive)
N#CC1=C(N)N(c2sc3c(c2C#N)CCCC3)C2=C(C(=O)CCC2)C1c1ccc(Br)s1 (centres undefined)	13.4% (inactive)
COc1ccc(CN2CCN(Cc3cc(OC)c(OC)c(OC)c3)CC2)cc1	70.5% (active)
c1nc(SCc2ccc3c(c2)OCO3)c2[nH]cnc2n1	5.04% (inactive)

SMILES	inhibition
CN(C)c1ccc(C2/C(=C(/O)c3ccccc3)C(=O)C(=O)N2CCO)cc1 (centres undefined)	-0.75% (inactive)
O=C(NCc1ccccc1)N1CCN(c2ccc(-c3ccncc3)nn2)CC1	-7.08% (inactive)
CCOc1ccc(-c2ccc(SCC(=O)Nc3cc(C)on3)nn2)cc1	4.05% (inactive)
c1ccc(OCCCCn2nnc(-c3ccncc3)n2)cc1	10.3% (inactive)
N#C/C(=C/c1ccc(-c2ccc(F)cc2)o1)C(=O)N1CCCCC1	-2.65% (inactive)
CCOc1cc(CN2CCC(n3nccc3NC(=O)C(C)(C)C)CC2)ccc1OC	-3.52% (inactive)
CN(C)CCCNC(=O)C(=O)Nc1ccccc1F	-6.25% (inactive)
CCOC(=O)c1sc(NC(=O)C(C)Sc2nnc(CNC(=O)c3ccc(Cl)cc3Cl)n2C)c(C(=O)OCC)c1C (centres undefined)	-5.12% (inactive)
COc1cc(CN2CCN(Cc3ccc(C)cc3)CC2)c([N+](=O)[O-])cc1OC	80.6% (active)
CCNC(=S)NNC(=O)c1cccc(S(=O)(=O)Nc2ccc(C)cc2C)c1	6.71% (inactive)
COC(=O)C1=C(O)/C(=C\c2cccc(O)c2)N=C1C	58% (active)
Cc1ccc(NC(=O)Cn2c(=O)[nH]n(-c3ccccc3)c2=O)cc1C	-10.5% (inactive)
O=C(N/C(=C\c1ccccc1F)C(=O)N1CCCCC1)c1ccc([N+](=O)[O-])cc1	17.1% (inactive)
CCOC(=O)c1cccc(NC(=O)COc2ccccc2Br)c1	8.75% (inactive)
CC(=O)NC(c1cccs1)c1cc(Cl)c2cccnc2c1O (centres undefined)	59.1% (active)
OCCOCCN1CCN(Cc2ccc(Cl)cc2)CC1	82.7% (active)
Clc1c(OCCCNCCN2CCOCC2)ccc2ccccc12	26% (inactive)
O=c1[nH]nc(SCc2ccc(Cl)cc2)c(=O)[nH]1	4.19% (inactive)
Cc1cccc(CSc2n[nH]c(=O)[nH]c2=O)c1	58.5% (active)
CN(Cc1cccs1)C(=O)CC1(c2cccc(F)c2)CC(=O)N(C2CCCC2)C1=O (centres undefined)	7.07% (inactive)
CCN(CC)CC(=O)Nc1nn(-c2ccccc2)nc1C(N)=O	-0.44% (inactive)
CCOc1ccc(CN2CCCC(C(=O)N(C)Cc3ccccc3)C2)cc1 (centres undefined)	45.6% (inactive)
c1ccc(Nc2cc(NCc3ccc4c(c3)OCO4)ncn2)cc1	-2.56% (inactive)
CCCS(=O)(=O)N1CCN(C(C)C)CC1	87.2% (active)
